The sequences below were run on VDR:RXRa (NR concentration 270 nM, RXRa partner concentration 90 nM) (assay: PBM binding z-score (relative to random genomic background probes); higher = stronger binding; sequences stand for … in GC…GCGATTGACAGCGTAGAATGAAGG).
Method: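 Protein-binding microarray (Agilent 4x180K custom design, double-stranded 60-nt probes: 5' GC cap, 34-nt variable region, 24-nt constant primer region; full probe sequence given). Purified or IVT nuclear receptor:RXRα heterodimers (3:1 NR:RXRα, mostly 270:90 nM) or homodimers were incubated for 1 h in PBS with 2% milk and no ligand, then detected with Alexa488 antibodies. Fluorescence from o1-orientation probes (~5 replicates averaged) was converted to z-scores against 500 random hg19 background probes. Variable regions are seed direct-repeat (DR0–DR5) sites, all their single-nucleotide variants and half-site ablations.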
With AGAATGAGGTTATACGTCGATCAGGGAAGAAAGT the PBM binding z-score was 1.29. In the case of CCTGCTAGGTCATGGTTAGCTAATCTACAGTATG, the PBM binding z-score is reported as 1.39. For CCGACTGGGCCAAGGTCATTGATCAGTCAAAGCA, the PBM binding z-score was 3. In the case of GCTTGTATATCAAGGTTAAGAAAGACTAAGCTAA, the PBM binding z-score is reported as 0.325. ACTAGTTGGTCAGCTGAGGACACACACAATTCGG showed a PBM binding z-score of 0.506. Work on GCTGCTAGGTCAACTCATGGTCAGCTAAAGCTCG yielded a PBM binding z-score of 1.71. Work on TCATATAAGTAAAGGTGAAAGTCGAACGATATGA yielded a PBM binding z-score of 0.925. Sequence CCTAGTTGGTCAAGGGCACACACGCTATAGGTAC has a PBM binding z-score of 0.813. TCGGGTAGGTTAGGGGCATTCAGAATGGCGTCGA showed a PBM binding z-score of 1.57. Sequence GCATATAGGTCATACAAGGTGAAAGTCCGATTGT has a PBM binding z-score of 4.55. With TCTCAGAGGACACGAAAGGTCAGAGCTCGACATC the PBM binding z-score was 3.62. CCTCGGAGGAGAGAAGGTCAGAGCTGTCCGCTTT showed a PBM binding z-score of 0.722. GCTATTTGGTCAGTAAAAGGTCACACACCGGTCG was tested, and the PBM binding z-score was 4.32. ATATGTAGGTTACATCCAGGTCATTCAGGCTATG showed a PBM binding z-score of 4.11. In the case of CCAACTAGGTCACGAAAGGTCAAAGTCGAATGAC, the PBM binding z-score is reported as 6.81. CCTTACGGGTAACTGACAGGTTATAGCATTTGGA gave a PBM binding z-score of 0.0689. TTAATGAGGTTATAAGATCAGGGAACGTTGCAAA was tested, and the PBM binding z-score was 1.27. With CAGACTAGGTCACCGGAAGGTCAAAGTCCGCATG the PBM binding z-score was 5.78. For ATCTCAAGGTAAAGTTCAGTGAAAGATCGATAGA, the PBM binding z-score was 1.8. TGTCAAAGTTAAAAGGTAACGTAAGTATCCACAC gave a PBM binding z-score of 0.375. In the case of CTCGAAAGGTCGTGCTCAGGTCAGTATACCAAAC, the PBM binding z-score is reported as 5.19. In the case of ACTATTAGTTGAGACGAGGGCAAGCGATAGGTTG, the PBM binding z-score is reported as 0.29. TCTCGGAGGACACGAAGGTTAGAGCTTTCCAGAG gave a PBM binding z-score of 0.237. Sequence ACAGACAGGTGAGTGAAGGTAACTCAACTGGACG has a PBM binding z-score of -0.232. With TCAAGTAGGTTAGGGGCATTCAGAATGGCGTCGA the PBM binding z-score was 1.05. CCGAGTAGCTTATGGGGCATTCAGGCAACGGTGA was tested, and the PBM binding z-score was -0.651. For TCTCGGAGGACACGAAAGGCCAGAGCTCGACATC, the PBM binding z-score was -0.308. Sequence CGAACTAGGTCAAGGACAGTTAATCTCCGCACGC has a PBM binding z-score of 1.6. In the case of CGGACTAGGTCATTGACAGGACAGTGAATAGTAA, the PBM binding z-score is reported as 2. In the case of ATCTCTAGATAAGACTCAGTTCAGTGAAGAACGC, the PBM binding z-score is reported as 0.209. CCGACTGGGGCAGAAAGGTTACTATACCATCCGG gave a PBM binding z-score of 0.555. GGACCGAGGGCAAAGTTGATAGCATCTGTCGACG showed a PBM binding z-score of 0.837. With GCGACTGCGGCAAAGCAGGTTACCATAAGGTTGG the PBM binding z-score was -0.392. Sequence CCTTACTGGTCACGAGGTTATAGCACGACGAGCG has a PBM binding z-score of 1.86. GCAGACAGTTGAAACGCAGGTAACTCAGGGTGGC showed a PBM binding z-score of -0.517. ATCTCTAGGTAAAGATAGTTCAGTGCATGCAAAT gave a PBM binding z-score of 0.777. Sequence ATCTCTAGGTAACAAGTACAGTGAAAGAGAGGAC has a PBM binding z-score of 0.429. Work on TCTTGTAGATCAAAGGTTCAGAAAGCCGAAGCCT yielded a PBM binding z-score of 1.47. Work on CCCAGTAGGTTATGGGGCATTCAGGCAACGGTGA yielded a PBM binding z-score of 0.00537. ACTTACGGGTCAACGAGATTATAGCACGCGTATA was tested, and the PBM binding z-score was 5.
